# Assay results taken from PubChem BioAssay (NCI).
# “And” between values parts separate entries of the source, which are not always exact repeats. Equal values may be shown once. Compounds without any hit were thinned out: in the full panel of roughly 83,000, 20% have a hit.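 Values shown are percent growth following 48 h exposure of cells in 96-well plates to a single concentration of compound; below 10 was considered active.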 Values without a mark were called inactive. The source made the active and inactive calls.
# System: MDA-MB-468 breast
# Test: NCI-60 one-dose screen, 48 h (100 = growth as untreated, 0 = no growth, -100 = all killed)
# Conditions: 10 µM unless noted
row,Structure (SMILES),growth
1,[Cl][Hg][n]1cnc2c(Cl)c(Cl)c(Cl)cc21,115%
2,COC(=O)CC12CC(NC(=O)c3csc([C@@H](C[C@H](C(C)C)N(C)C(=O)[C@@H](NC(=O)[C@H]4CCCCN4C)C(C)C)OC(C)=O)n3)(C1)C2,38.6%
3,CN1CC2CCC(C1)C2=O,106%
4,COc1cc2c(c(OC)c1OC)-c1ccc(O)cc1[C@@H](NC(C)=O)CC2,-20.9% (active) and -7.5% (active)
5,C[N+]1(C)CCCC1c1cccnc1 (stereo unspecified),101%
6,COC(=O)CCP(CCC(=O)OC)c1ccccc1,105%
7,CC(C)=CCC/C(C)=C/C=N\N=C(/N)N[N+](=O)[O-],103%
8,Cn1cc(-c2csc(-c3cn(CCCCN4CCOCC4)c4ccc(F)cc34)n2)c2cccnc21,65%
9,CC[C@H](C)[C@H](NC(=O)[C@H]1CCCCN1C)C(=O)N(C)[C@H](C(=O)NC12CC(C(=O)N[C@@H](Cc3ccccc3)C[C@H](C)C(=O)OC)(C1)C2)C(C)C,116%
10,CC(=O)[O][Hg][c]1nc2c(c(=O)n(C)c(=O)n2C)n1C,102%
11,CCCC[C@H](NC(=O)[C@H]1CCCCN1C)C(=O)N(C)[C@H](C[C@@H](OC(C)=O)c1nc(C(=O)N[C@@H](Cc2ccccc2)C[C@H](C)C(=O)OCC)cs1)C(C)C,31.2%
12,CC[C@@H](C)C(=O)O[C@H]1[C@H](O)[C@H]2[C@@H](CN3C[C@@H](C)CC[C@H]3[C@@]2(C)O)[C@@H]2C[C@]34O[C@]5(O)[C@@H](OC(=O)[C@@](C)(O)CC)CC[C@@]3(C)[C@@H]5[C@@H](OC(C)=O)[C@@H](OC(C)=O)[C@H]4[C@@]21O,90.6%
13,Oc1c(O)c(Cl)c(Cl)c(Cl)c1Cl,74.2%
14,COc1cc(/C=C\[N+](=O)[O-])ccc1OCc1ccccc1,6.8% (active)
15,ClCCN(CCCl)c1ccc(/C=N\N=C\c2ccc(N(CCCl)CCCl)cc2)cc1,50%
16,O1[As]2O[As]3O[As]1O[As](O2)O3,-63.2% (active)

row,Structure (SMILES),growth
1,COc1ccc2c(c1)c(C1(O)CC(CSC#N)OC1=O)cn2C(=O)c1ccc(Cl)cc1 (stereo unspecified),109%
2,Oc1ccc(O)c(Cl)c1,89.7% and 95.1%
3,CCCCCCCCCCCCCCCCCC1OCC(COC(=O)O[C@@H](C(=O)O[C@H]2C[C@@]3(O)[C@@H](OC(=O)c4ccccc4)[C@@H]4[C@]5(OC(C)=O)CO[C@@H]5C[C@H](O)[C@@]4(C)C(=O)[C@H](OC(C)=O)C(=C2C)C3(C)C)[C@@H](NC(=O)c2ccccc2)c2ccccc2)O1 (stereo partly specified),3.29% (active)
4,CCC(C)[C@H]1O[C@]2(C=C[C@@H]1C)C[C@@H]1C[C@@H](C/C=C(\C)[C@@H](OC3C[C@H](OC)C(O[C@H]4C[C@H](OC)[C@@H](O)[C@H](C)O4)[C@H](C)O3)[C@@H](C)/C=C/C=C3\CO[C@@H]4[C@H](O)C(C)=C[C@@H](C(=O)O1)[C@]34O)O2 (stereo partly specified),-12.7% (active)
5,CCC1CCC(=O)O1 (stereo unspecified),99.3% and 109%
6,CCOC(=O)C(Cc1ccc(N(CCCl)CCCl)cc1)NC(=O)C(CC(C)C)NC(C)=O (stereo unspecified),-45.6% (active)
7,[O]=[Sn]([CH]1CCCCC1)[CH]1CCCCC1,-92.2% (active)
8,CCn1nccc1NC(=O)C(=O)c1cn(Cc2ccc(F)cc2)c2cccc(OC)c12,102%
9,COc1cc(C2C3=C(CCCC3=O)N(CCO)c3cc4c(cc32)CCC4)cc(OC)c1OC (stereo unspecified),93.8%
10,CC(=O)[O][Hg][c]1ccccc1,-83.8% (active)
11,O=[N+]([O-])c1cc([N+](=O)[O-])c(Cl)cc1Cl,-73.8% (active)
12,C/C1=C/C(=O)O[C@@H]2C[C@@H](CC[C@H](C)/C=C\C=C\CC1)O[C@@](O)([C@@H]1CSC(=O)N1CO)C2,10.3%
13,COC(=O)[C@@H](C)C[C@H](Cc1ccccc1)NC(=O)c1nc([C@@H](C[C@H](C(C)C)N(C)C(=O)[C@@H](NC(=O)[C@H]2CC(=O)CCN2C)C(C)C)OC(C)=O)sc1C(C)C,7.54% (active)
14,CC1(C)N=C(N)N=C(N)N1c1ccc(CCCCc2ccc(S(=O)(=O)F)cc2)c(Cl)c1,7.5% (active)
15,O=S(=O)(O)c1ccc(-c2ccc([As](=O)(O)O)cc2)cc1,105%
